# Source: the supplement of paper PMC13094657
# ± gives the standard deviation of the averaged measurements.
# Legend:
# MDA-MB-231 [1] = assay: cell viability relative to vehicle unstimulated control (fraction); higher = more viable cells; settings: pre-treatment time: 18 h then 24 h IFNg/TNF
# MDA-MB-231 [2] = assay: kynurenine production, fold change vs DMSO IFNg/TNF control; higher = more kynurenine produced (less inhibition); settings: pre-treatment time: 18 h then 24 h IFNg/TNF
# How it was run: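 In 96-well plates, MDA-MB-231 cells (7 × 10^4/well) were given 24 h to settle, pre-treated for 18 h with each natural product in 0.1% DMSO, and stimulated for 24 h with IFNγ (1 U/ml) and TNF (6.25 ng/ml) at 37°C. Supernatants were processed with trichloroacetic acid and p-dimethylaminobenzaldehyde and read at 492 nm against 0–100 μM standards. In the first screening round, kynurenine production, as fold change over same-plate cytokine-stimulated vehicle wells, was averaged over duplicate plates.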
# 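For cell viability relative to vehicle unstimulated control in this document: viability of the cells left after supernatant collection, read with Deep Blue dye added for 4 h, as absorbance at 570 nm minus 600 nm.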
SMILES,cell viability (MDA-MB-231 [1]),kynurenine production (MDA-MB-231 [2])
CC(=O)O[C@H]1CC/C(C)=C/CC/C(C)=C/C[C@]2(C(C)C)CC[C@@]1(C)O2 [Incensole Acetate] (compound dose: 10 uM),1.11 ± 0.01,0.941 ± 0.18
C[C@]1(O)C[C@@H](O)[C@]2(O)C=CO[C@@H](O[C@H]3O[C@H](CO)[C@@H](O)[C@H](O)[C@H]3O)[C@@H]21 [Harpagide] (compound dose: 10 uM),1.02 ± 0.016,0.747 ± 0.068
C=C(C)[C@@H]1CC[C@]2(C)CC[C@]3(C)[C@H](CC[C@@H]4[C@@]5(C)CC[C@H](O)C(C)(C)[C@@H]5CC[C@]43C)[C@@H]12 [Lupeol] (compound dose: 2 uM),0.861 ± 0.041,0.921 ± 0.085
C=C(CCC=C(C)C)[C@H]1CC[C@]2(C)[C@@H]1[C@H](O)C[C@@H]1[C@@]3(C)CC[C@H](O)C(C)(C)[C@@H]3[C@@H](O[C@@H]3O[C@H](CO)[C@@H](O)[C@H](O)[C@H]3O)C[C@]12C [Ginsenoside Rk3] (compound dose: 10 uM),0.96 ± 0.035,0.81 ± 0.11
CC(C)=CCC[C@@H](C)CC=O [(R)-(+)-Citronellal] (compound dose: 10 uM),1.07 ± 0.035,1.44 ± 0.056
CC(C)=CCCC(C)(OC1OC(CO)C(O)C(O)C1O)C1CCC2(C)C1C(O)CC1C3(C)CC(O)C(OC4OC(CO)C(O)C(O)C4OC4OC(CO)C(O)C(O)C4O)C(C)(C)C3CCC12C (centres undefined) [Gypenoside XLVI] (compound dose: 10 uM),1.03 ± 0.27,0.812 ± 0.16
CC1=CC[C@@H](C(C)(C)O)CC1 [(-)-α-terpineol] (compound dose: 10 uM),0.979 ± 0.044,0.913 ± 0.057
CC(C)=CCC[C@@](C)(O)[C@H]1CC[C@]2(C)[C@@H]1[C@H](O)C[C@@H]1[C@@]3(C)C[C@@H](O)[C@H](O[C@@H]4O[C@H](CO)[C@@H](O)[C@H](O)[C@H]4O[C@@H]4O[C@H](CO)[C@@H](O)[C@H](O)[C@H]4O)C(C)(C)[C@@H]3CC[C@]12C [Gypenoside LI] (compound dose: 10 uM),0.936 ± 0.084,0.724 ± 0.1
CC1(C)CCC2(CO)C(=C3C=CC4C5(C)CCC(OC6OC(COC7OC(CO)C(O)C(O)C7O)C(OC7OC(CO)C(O)C(O)C7O)C(O)C6O)CC5C(C)(CO)CC4(C)C3(C)CC2O)C1 (centres undefined) [Clinodiside A] (compound dose: 10 uM),0.918 ± 0.029,1.03 ± 0.2
CC(=O)OC/C=C(\C)CCC=C(C)C [Geranyl acetate] (compound dose: 10 uM),1.01 ± 0.065,0.882 ± 0.039
"C=C1CC[C@@H]2[C@](C)(CO)[C@H](O)CC[C@@]2(C)[C@@H]1/C=C/C1=CCOC1=O [14-Deoxy-11,12-didehydroandrographolide] (compound dose: 10 uM)",0.857 ± 0.047,0.921 ± 0.095
CC(C)=CCC[C@@H](C)CCO [(R)-Citronellol] (compound dose: 10 uM),1.029 ± 0.0012,0.824 ± 0.11
C=C(C)[C@H]1CC=C(C)C(=O)C1 [D(+)-carvone] (compound dose: 10 uM),1 ± 0.026,0.864 ± 0.022
COC(=O)C1=CO[C@@H](O[C@@H]2O[C@H](CO)[C@@H](O)[C@H](O)[C@H]2O)[C@@H]2[C@@H](C)[C@@H](O)C[C@H]12 [Loganin] (compound dose: 10 uM),1.05 ± 0.041,1.02 ± 0.18
C[C@@H]1O[C@@H](O[C@H]2[C@H](OC(=O)[C@]34CCC(C)(C)C[C@H]3C3=CC[C@@H]5[C@@]6(C)C[C@H](O)[C@H](O[C@@H]7O[C@H](CO)[C@@H](O)[C@H](O)[C@H]7O)[C@](C)(CO)[C@@H]6CC[C@@]5(C)[C@]3(C)CC4)O[C@H](CO)[C@@H](O[C@@H]3OC[C@@H](O)[C@H](O)[C@H]3O)[C@@H]2O[C@@H]2OC[C@](O)(CO)[C@H]2O)[C@H](O)[C@H](O)[C@H]1O [Polygalasaponin V] (compound dose: 10 uM),0.992 ± 0.027,0.803 ± 0.068
O[C@H]1[C@H]2c3cc4c(cc3CN3CCC(=C[C@@H]1O)[C@H]23)OCO4 [Lycorine chloride] (compound dose: 10 uM),0.582 ± 0.056,0.184 ± 0.072
CC(=O)c1c[nH]c2ccccc12 [3-acetylindol] (compound dose: 10 uM),0.955 ± 0.15,1.11 ± 0.14
C/C=C1\C(=O)C[C@H]2[C@@H]3CCC4=CC(=O)CC[C@]4(C)[C@H]3CC[C@]12C [Guggulsterone] (compound dose: 10 uM),0.9378 ± 0.0046,0.324 ± 0.043
CC1(C(=O)O)CCC2(C)CCC3(C)C(=CC(=O)C4C5(C)CCC(O)C(C)(C)C5CCC43C)C2C1 (stereo not drawn) [18β-Glycyrrhetinic acid] (compound dose: 10 uM),1.02 ± 0.17,1.09 ± 0.18

SMILES,cell viability (MDA-MB-231 [1]),kynurenine production (MDA-MB-231 [2])
CC1(C)C(O[C@@H]2OC[C@@H](O)[C@H](O)[C@H]2O)CC[C@]23CC24CC[C@]2(C)[C@@H]([C@@]5(C)CC[C@@H](C(C)(C)O)O5)[C@H](O)C[C@@]2(C)C4C[C@@H](O[C@@H]2O[C@H](CO)[C@@H](O)[C@H](O)[C@H]2O)C13 (some centres undefined) [Astragaloside IV] (compound dose: 10 uM),1.05 ± 0.022,0.878 ± 0.068
C=C1C(=O)O[C@@H]2C[C@@]3(C)CCCC(=C)[C@@H]3C[C@H]12 [Isoalantolactone] (compound dose: 10 uM),0.951 ± 0.082,0.255 ± 0.077
C/C=C(/C)C(=O)O[C@H]1C(C)=C[C@]23C(=O)[C@@H](C=C(COC(C)=O)[C@@H](O)[C@]12O)[C@H]1[C@@H](C[C@H]3C)C1(C)C [20-O-Acetylingenol-3-angelate] (compound dose: 10 uM),1.1 ± 0.091,0.874 ± 0.053
CC(C)=CCC/C(C)=C/CC/C(C)=C/CC/C=C(\C)CC/C=C(\C)CCC=C(C)C [Squalene] (compound dose: 10 uM),0.914 ± 0.13,0.887 ± 0.027
CC1(C)[C@@H](O[C@H]2O[C@H](C(=O)O)[C@@H](O)[C@H](O)[C@H]2O[C@@H]2O[C@H](C(=O)O)[C@@H](O)[C@H](O)[C@H]2O)CC[C@]2(C)[C@H]3C(=O)C=C4[C@@H]5C[C@@](C)(C(=O)O)CC[C@]5(C)CC[C@@]4(C)[C@]3(C)CC[C@@H]12 [Ammonium glycyrrhizinate] (compound dose: 10 uM),0.952 ± 0.033,0.801 ± 0.2
CC1(C)CC[C@]2(C)CC[C@]3(C)C(=CC[C@@H]4[C@@]5(C)CC[C@@H](O)[C@](C)(C(=O)O)[C@@H]5CC[C@]43C)[C@@H]2C1 [alpha-Boswellic acid] (compound dose: 10 uM),0.953 ± 0.011,0.911 ± 0.028
CC(C)=CCC[C@H](C)CC=O [(S)-(-)-Citronellal] (compound dose: 10 uM),1.04 ± 0.05,1.14 ± 0.18
C=C1CC[C@@H]2[C@](C)(CO)[C@H](O)CC[C@@]2(C)[C@@H]1C/C=C1/C(=O)OC[C@H]1O [Andrographolide] (compound dose: 10 uM),0.98 ± 0.018,0.534 ± 0.15
C/C1=C\CCC2=C[C@@H](OC2=O)c2c(C)coc2C1 [Linderalactone] (compound dose: 10 uM),0.998,0.815 ± 0.018
O=C1O[C@H]2[C@@H]3OC(=O)c4cc(O)c(O)c(O)c4-c4c(O)c(O)c5oc(=O)c6c(c(O)c(O)c7oc(=O)c4c5c76)-c4c(cc(O)c(O)c4O)C(=O)OC[C@H]3OC(O)[C@@H]2OC(=O)c2cc(O)c(O)c(O)c2-c2c1cc(O)c(O)c2O (mixture of isomers) [Punicalagin] (compound dose: 10 uM),1.001 ± 0.0011,0.1 ± 0.0087
CC(C)C1=CC2=CC[C@@H]3[C@](C)(CCC[C@@]3(C)C(=O)O)[C@H]2CC1 [Abietic acid] (compound dose: 10 uM),1.08 ± 0.025,0.803 ± 0.22
COC(=O)C1=CO[C@@H](O)[C@@H]2C(CO)=CC[C@H]12 [Genipin] (compound dose: 10 uM),1 ± 0.026,0.76 ± 0.052
C[C@H]1[C@H](C)CC[C@]2(C(=O)O[C@@H]3O[C@H](CO[C@@H]4O[C@H](CO)[C@@H](O[C@@H]5O[C@@H](C)[C@H](O)[C@@H](O)[C@H]5O)[C@H](O)[C@H]4O)[C@@H](O)[C@H](O)[C@H]3O)CC[C@]3(C)C(=CC[C@@H]4[C@@]5(C)C[C@@H](O)[C@H](O)[C@@](C)(CO)[C@@H]5[C@H](O)C[C@]43C)[C@H]12 [Madecassoside] (compound dose: 10 uM),1.03 ± 0.042,0.817 ± 0.099
C=C1C(=O)O[C@H]2C[C@H](C)C(/C=C/C(C)=O)=CC[C@H]12 [Xanthatin] (compound dose: 10 uM),0.66 ± 0.18,0.13 ± 0.042
CC[C@@H](C(=O)[C@@H](C)[C@@H](O)[C@H](C)CCc1ccc(C)c(O)c1C(=O)O)[C@H]1O[C@](CC)([C@H]2CC[C@](O)(CC)[C@H](C)O2)C[C@@H]1C [Lasalocid] (compound dose: 10 uM),0.877 ± 0.017,0.509 ± 0.022
C=C1C(=O)O[C@@H]2/C=C(\C)[C@@H](OC(C)=O)C/C=C(\COC(C)=O)C[C@@H](OC(=O)/C(C)=C/CO)[C@@H]12 [Eupalinolide B] (compound dose: 10 uM),0.899 ± 0.057,0.26 ± 0.0058
C=C(C)C1CC=C(C)[C@@H](O)C1 (some centres undefined) [Carveol] (compound dose: 10 uM),1.07 ± 0.081,0.801 ± 0.38
CC1(C)CC[C@]2(C(=O)O[C@@H]3O[C@H](CO)[C@@H](O)[C@H](O)[C@H]3O)CC[C@]3(C)C(=CC[C@@H]4[C@@]5(C)CC[C@H](O[C@@H]6O[C@H](CO)[C@@H](O)[C@H](O[C@@H]7O[C@H](CO)[C@@H](O)[C@H](O)[C@H]7O)[C@H]6O[C@@H]6O[C@H](CO)[C@@H](O)[C@H](O)[C@H]6O)[C@@](C)(CO)[C@@H]5CC[C@]43C)[C@@H]2C1 [Araloside VII] (compound dose: 10 uM),0.941 ± 0.026,0.825 ± 0.13
